aSyn 5UTR inh: MLPCN primary screen, SNCA 5' untranslated region; 0.82% of 300,000 active; alpha-synuclein 5'UTR reporter, inhibitor activity; inhibition, % (tested at 7.5 µM); in the data active means inhibition above about 60%;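 further: H4 neuroglioblastoma cells stably carrying SNCA 5'UTR luciferase fusion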
Ba/F3 V617F tox: reduced viability of JAK2V617F-dependent Ba/F3 cells, primary screen, JAK2V617F inhibitor project, cell-based, Ba/F3 EpoR-JAK2V617F, luminescence; ATP luminescence; inhibition, % at 5.6 µM; 1.1% of 220,000 active;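 active means inhibition above the campaign mean plus 3 SD over all tested compounds, cut at about 24% in these data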;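 further: cytokine-independent growth of Ba/F3 cells driven by EpoR plus mutant JAK2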
IEC-6 tox: cytotoxicity in IEC-6 intestinal epithelial cells, primary screen, cytotoxicity control for KLF5 inhibitor project, cell-based, luminescence; IEC-6 cytotoxicity, luminescence viability; inhibition, % at 5 µM; 0.78% of 290,000 active; AID 1825, 2009; in the data active means inhibition above about 22%
APP 5UTR inh: inhibitors of APP translation via 5'UTR reporter, primary screen, APP 5'UTR luciferase, SH-SY5Y cells; inhibition, % at 2 µM; SH-SY5Y APP 5'UTR-luciferase reporter, luminescence; 0.82% of 190,000 active;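 active means inhibition above a set limit, derived from the sample mean plus 3 SD, cut at about 45% in these data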
BaF3 tox: parental Ba/F3 cell viability inhibition, counter-screen for JAK2V617F inhibitor project, murine pro-B, CellTiter-Glo luminescence; AID 1486, 2009; 1.1% of 220,000 active; CellTiter-Glo ATP luminescence; inhibition, % at 5.6 µM;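 active means inhibition above a per-campaign cutoff, the mean inhibition of all tested compounds plus 3 SD, cut at about 27% in these data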
KLF5 inhibitor: KLF5 expression inhibitors, primary screen, DLD-1 cells, luminescence. DLD-1 KLF5 promoter-luciferase reporter. inhibition, % at 5 µM. 0.23% of 290,000 active;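 active means inhibition above a per-plate limit of that plate's mean compound inhibition plus 3 SD, cut at about 60% in these data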;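 further: higher means less KLF5 promoter-driven luciferase light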
Numbers stand for hits; n = inactive; x = not tested or not shown. Hits are enriched below; roughly 2.2% of the tested compounds scored in any of these assays.

SMILES	aSyn 5UTR inh	Ba/F3 V617F tox	IEC-6 tox	APP 5UTR inh	BaF3 tox	KLF5 inhibitor
CN1/C(=C/C(=S)NC(=O)C2CCC2)C(C)(C)c2ccccc21	n	n	n	n	30	n
Cc1onc(-c2ccccc2)c1C(=O)NNC(=S)NC(=O)c1ccc2c(c1)OCO2	n	n	n	x	n	n
CC(=O)Nc1ccc(NC(=O)CN(c2cccc([N+](=O)[O-])c2)S(C)(=O)=O)cc1	69	n	n	n	n	n
COc1ccc2c(c1)c1ccc3c(c1n2C)C(=O)C=CC3=O	x	58	n	x	35	n
CCOc1ccc2c(c1)C(C)=CC(C)(C)N2S(=O)(=O)c1ccc(F)cc1	n	x	n	x	x	n
COCCCNC(=S)N/N=C/c1ccc(O)cc1O	n	n	n	x	n	n
CN(C)c1ccc(-c2nnc(-c3cccs3)o2)cc1	82	n	n	n	n	n
CN(C)C(CNC(=O)c1ccc(NS(=O)(=O)c2ccc3[nH]c(=O)[nH]c3c2)cc1)c1ccccc1 (centres undefined)	n	x	x	x	x	x
Cc1cc(=O)oc2cc(OCC(=O)N3CCN(C(=O)C4COc5ccccc5O4)CC3)c(Cl)cc12 (centres undefined)	n	x	n	x	x	n
Cc1cc(NC(=O)C(C)SCC(=O)Nc2ccc(Br)cc2Br)no1 (centres undefined)	n	x	x	x	x	x
CCN(Cc1ccccc1)c1ccc(/C=N/N=C(N)N)cc1	94	n	n	n	n	n
Brc1cc2c(cc1Br)OCCOCCOCCOCCO2	n	n	n	n	n	n
Cn1c(CNC(=O)CNC(=O)c2ccc(F)cc2)cc(=O)n(C)c1=O	n	x	n	x	x	n
O=C(N1CCN(c2ccccn2)CC1)N1c2ccccc2Sc2ccccc21	n	71	n	94	76	n
CCn1c2c(c(=N)c3c1CCC3)CCCC2	n	30	n	x	50	n
O=C1CS/C(=N\c2ccccn2)N1C1CCCCC1	n	n	n	n	96	n
CCOc1ccc(Cl)cc1CNCCCSc1nc(C)cc(C)n1	n	x	n	x	x	n
COc1ccc2c(c1OC)C(=O)OC2Nc1nc(-c2ccc([N+](=O)[O-])cc2)cs1 (centres undefined)	n	n	n	x	n	n
CCc1nc(SCC#N)c(C#N)cc1C	69	n	n	n	n	n
O=C(NNC(=S)NC1CCCCC1)c1sc2ccccc2c1Cl	n	n	n	n	n	n
COc1cccc(OCCn2cc(C(C)=O)c3ccccc32)c1	n	x	n	x	x	n
NS(=O)(=O)c1ccc(NC(=O)COC(=O)C2CC(=O)N(Cc3ccccc3)C2)cc1 (centres undefined)	n	n	n	n	n	n
Brc1ccc2c(c1)OCCOCCOc1cc(Br)ccc1OCCOCCOCCO2	73	n	n	n	n	n
CCOc1cc(/C=C2/NC(=S)NC2=O)ccc1OCc1ccc([N+](=O)[O-])cc1	62	n	n	n	n	n
COc1ccc(C(C)=O)cc1COC(=O)CCNS(=O)(=O)c1ccc(C)c(C)c1	n	x	x	x	x	x
SMILES	aSyn 5UTR inh	Ba/F3 V617F tox	IEC-6 tox	APP 5UTR inh	BaF3 tox	KLF5 inhibitor
O=C(OCC1OC2C(Oc3nc(=O)ccn32)C1O)c1ccccc1 (centres undefined)	n	n	n	n	n	n
CCC(=O)Nc1nc2ccccc2n1Cc1ccc(Cl)cc1	72	n	n	n	n	n
O=C(NCCc1ccc(Cl)cc1)C1CCC(=O)N1Cc1ccc(F)cc1 (centres undefined)	n	n	n	n	96	n
CCCOc1ccc(CSc2nc3ccccc3[nH]2)cc1	n	n	n	n	44	n
COc1ccc2[nH]c(=O)c(CN(Cc3cccs3)S(=O)(=O)c3cccc4nsnc34)cc2c1	76	n	n	n	n	n
COc1ccc(C(=O)Nn2c(SCC(=O)NCc3ccccc3)nc3ccccc3c2=O)cc1	77	n	n	n	n	n
O=S(=O)([N-]c1nc2ccccc2nc1-n1cc[n+](Cc2ccccc2)c1)c1ccccc1	n	n	n	x	n	n
CCN(CC)c1nc(Nc2ccc(Cl)cc2)nc(OCC#N)n1	70	n	n	n	n	n
CC(=O)Oc1ccc2oc(=O)c3c(c2c1)CCCN3C(=O)CN1CCN(c2ncccn2)CC1	n	n	n	n	n	n
C=CCn1c(Cc2cccs2)nnc1SCC(=O)Nc1ccc(C(=O)OCC)cc1	n	n	n	47	n	n

High-throughput results (PubChem BioAssay)
